# Records with an inconclusive call do not appear. Where a call stands in place of a potency, no number is given. Active and inactive are the calls of the source. Calls follow the shape of the dose curve; as a rule, active = well fitted cell-killing curve with a large enough effect; inconclusive = small, poorly fitted or top-dose-only effect, or effect the other way; inactive = flat fitted curve, though single readings scatter.
# System: CAOV3
# Test: Primary qHTS to identify gynecologic anti-cancer compounds using libraries of approved drugs and bioactive compounds (AID 1345084); also: nearly all actives have a fitted effect of over 55% in size
# Conditions: Gynecologic cancer cell panel viability, ATPlite luminescence, 48 h; series mostly up to 57.5 µM
# Excerpt: National Center for Advancing Translational Sciences [NCATS] Assay Overview: Chemotherapeutic drug responses vary from cancer to cancer and from patient to patient. These variations could be caused by a number of factors including patient genomic background, tumor mutations, tumor heterogeneity, and aspects of drug treatment. Chemotherapeutic drug resistance is also a common issue and can lead to ineffective treatment and patient death. Here we have profiled the cell killing effects of thousands of compounds to characterize the responses in three gynecological cancers, identify cancer-selective compounds, and understand the diversity of responses to these compounds from pan-cancer suppressors to single cell line selective compounds. In this assay, we screened a 7,914 compound drug library that included approved drug and bioactive compounds in six ovarian, three cervical, and […] placental cancer cell lines using the ATPlite assay for cell viability. […] The cervical cancer cell lines included HeLa, Ca Ski, and C-33 A. The placental cancer cell lines included JEG-3. HEK 293T cells were used as the control cell line to determine the selectivity index. ATPlite is a luminescence based assay reliant on the conversion of a luciferase substrate to light in the presence of ATP. As a cytotoxic compound will suppress growth and decrease the number of cells, the concentration of ATP will decrease, and less light signal will be detected in the well.
# Assay Protocol Summary: 1,000 cells in 4 uL of media were dispensed into white, solid bottom 1536-well plates using a Multidrop Combi (Thermo Scientific). The Assay plates were incubated for 16 hours at 37 C with 5% CO2 in assay plates, followed by the addition of 23 nL of DMSO or drug dissolved in DMSO. Each compound was assayed in five concentrations (0.092, 0.46, 2.3, 11.5, and 57.5 uM), using the automated Wako 1536 Pin Tool workstation and incubated at 37 C with 5% CO2 48 hours. 4 uL of ATPlite, the ATP monitoring reagent, was then added to the each well of the assay plates using the Multidrop Combi reagent dispenser followed by incubation for 15 minutes at room temperature. The resulting luminescence was measured using the ViewLux plate reader.
# Potency is read from the fitted curve at half-maximal effect.
SMILES,Potency,"activity change, negative = cytotoxicity"
CNC(=O)c1ccc(N2C(=S)N(c3cnc(C#N)c(C(F)(F)F)c3)C(=O)C23CCC3)cc1F,inactive,–
CCCn1c(=O)c2[nH]c(-c3cnn(Cc4cccc(C(F)(F)F)c4)c3)nc2n(CC)c1=O,inactive,–
COC(=O)Nc1nc2ccc(C(=O)c3ccc(F)cc3)cc2[nH]1,inactive,–
Cn1c(CNc2ccc(C(=N)N)cc2)nc2cc(C(=O)N(CCC(=O)O)c3ccccn3)ccc21,inactive,–
Clc1ccc2ncc(-c3cccc(NC4CNC4)n3)n2c1,inactive,–
CS(=O)(=O)c1ccc(-c2cnc(N)c(C(=O)Nc3ccccc3)n2)cc1,inactive,–
CCNC(=O)Nc1ccc2ncc(Nc3ccc(C)cc3)nc2n1,inactive,–
Cc1cn(-c2cc(NC(=O)c3ccc(C)c(Nc4nccc(-c5cccnc5)n4)c3)cc(C(F)(F)F)c2)cn1,inactive,–
Nc1ccccc1NC(=O)c1ccc(CNC(=O)OCc2cccnc2)cc1,inactive,–
COc1ccc(-n2nc(C(N)=O)c3c2C(=O)N(c2ccc(N4CCCCC4=O)cc2)CC3)cc1,inactive,–
CC[C@@H]1C(=O)N(C)c2cnc(Nc3ccc(C(=O)NC4CCC(N5CCN(CC6CC6)CC5)CC4)cc3OC)nc2N1C(C)C (stereo not given in full),12.6 µM (active),–
Clc1cccc(-c2nnnn2Cc2cccnc2)c1Cl,inactive,–
C=CC(=O)Nc1cccc(Oc2nc(Nc3ccc(N4CCN(C)CC4)cc3)ncc2Cl)c1,7.94 µM (active),–
CCn1cc(-c2ccnc3[nH]c(-c4cccc(CN(C)C)c4)cc23)c(-c2ccc(NC(=O)N(C)C)cc2)n1,inactive,–
COc1ccc(C(=O)CC2(O)C(=O)Nc3c(Cl)ccc(Cl)c32)cc1 (stereo not given),inactive,–
CC(C)c1nn(-c2c(Cl)cccc2Cl)c2nc(Cc3ccc(OCCO)cc3)[nH]c(=O)c12,0.158 µM (active),–
COc1cc(Nc2ncc(F)c(Nc3ccc4c(n3)N(COP(=O)(O)O)C(=O)C(C)(C)O4)n2)cc(OC)c1OC,11.2 µM (active),–
CNC(=O)CN1CCC(Oc2cc3c(Nc4cccc(Cl)c4F)ncnc3cc2OC)CC1,inactive,–
COc1cc2c(NC3CCN(C(C)C)CC3)nc(C3CCCCC3)nc2cc1OCCCN1CCCC1,6.31 µM (active),–
O=C(Nc1cc(C(F)(F)F)cc(C(F)(F)F)c1)c1cc(Cl)ccc1O,8.91 µM (active),–

SMILES,Potency,"activity change, negative = cytotoxicity"
Cc1ccc(C(=O)Nc2cccc(C(F)(F)F)c2)cc1-c1ccc2nc(NCCN3CCOCC3)ncc2c1,22.4 µM (active),–
CCc1cc2c(cc1N1CCC(N3CCOCC3)CC1)C(C)(C)c1[nH]c3cc(C#N)ccc3c1C2=O,inactive,–
Cc1cc(C(=O)N2CCN(c3cccc(Cl)c3)CC2)n(-c2ccccc2)n1,inactive,–
C1Cc2[nH]nc(-c3nn[nH]n3)c2C1,inactive,–
CC1COC2(CCN(c3nc(=O)c4cc(C(F)(F)F)cc([N+](=O)[O-])c4s3)CC2)O1 (stereo not given),inactive,–
NC(=O)c1cccc2cn(-c3ccc([C@@H]4CCCNC4)cc3)nc12,inactive,–
COc1cc2c(Oc3ccc(-c4cnc(Nc5ccc(F)cc5)n(C)c4=O)cc3F)ccnc2cc1OCCCN1CCOCC1,inactive,–
COc1ccc2c(c1)CC[C@@H](CN(C)CC(=O)O)[C@H]2c1ccccc1,inactive,–
Nc1nc(NCCNc2ncc(-n3ccnc3)c(-c3ccc(Cl)cc3Cl)n2)ccc1[N+](=O)[O-],inactive,–
CN(C1CCc2c(c3ccccc3n2CC(=O)O)C1)S(=O)(=O)c1ccc(F)cc1 (stereo not given),inactive,–
CNC(=O)c1cc(Oc2ccc(NC(=O)Nc3cc(C(C)(C)C)nn3-c3ccc4ncccc4c3)c(F)c2)ccn1,inactive,–
CC(=O)c1c(C)c2cnc(Nc3ccc(N4CCNCC4)cn3)nc2n(C2CCCC2)c1=O,–,11.3% [at 6.55 µM] (inactive)
O=c1c2ccccc2nc2n1CCc1c-2[nH]c2ccccc12,inactive,–
C[C@]1(CO)CN(c2cc(C(=O)Nc3ccc4c(c3)-c3c(c(C(N)=O)nn3-c3ccc(F)cc3)CC4)c(Cl)cn2)C[C@@]1(C)CO,inactive,–
CC1(O)CC(c2nc(-c3ccc4ccc(-c5ccccc5)nc4c3)c3c(N)nccn23)C1 (stereo not given),inactive,–
CCCCOc1c(C(=O)c2c(F)cc(C)cc2F)cnc2n[nH]cc12,inactive,–
CN(C)CC(C)(C)CNc1nn2c(-c3ccccc3)nnc2cc1C1CCC1,inactive,–
COc1cc2c(Oc3ccc(NC(=O)C4(C(=O)Nc5ccc(F)cc5)CC4)cc3F)ccnc2cc1OCCCN1CCOCC1,10 µM (active),–
CCn1nnc2c(N3CCOCC3)nc(-c3ccc(NC(=O)Nc4ccc(C(=O)N5CCN(C)CC5)cc4)cc3)nc21,0.316 µM (active),–
CC(=O)Nc1sc2c(c1-c1nc3ccccc3s1)CNC2,inactive,–
